This is part of a sample that, as a whole, favours compounds with a hit. Of some 83,000 tested, about 20% had one in any assay.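 In brief: 96-well plates, 48 h treatment, single concentration, percent growth endpoint.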 Active and inactive are the calls of the source. Rule for the calls: active = growth percent below 10; inactive = the rest.
Each compound was assayed on SW-620 colon (assay: NCI-60 one-dose screen, 48 h (100 = growth as untreated, 0 = no growth, -100 = all killed)). Settings: 10 µM unless noted.

Row | SMILES | growth
1 | Cc1ncc(C(=O)Nc2ccc(CN3CCN(C)CC3)c(C(F)(F)F)c2)cc1C#Cc1cnc(N)c2ncccc12 | 16.6% (inactive)
2 | COc1ccc(C(=O)N2c3ccccc3Sc3ccccc32)c(C(F)(F)F)c1 | 24.7% (inactive)
3 | Cc1ccc(Cl)cc1NC(=O)c1sc2nc3c(cc2c1N)C(=O)CCC3 | 36.5% (inactive)
4 | Oc1c(CN2CCCC2)cc(CSCc2ccccc2)c2cccnc12 | 13.6% (inactive)
5 | CCOC(=O)CC1CSC(Nc2ccccc2)=N1 (stereo unspecified) | 108% (inactive)
6 | C#CCNC(=O)[C@]1(C)CCC[C@@]2(C)[C@H]1CC=C1C=C(C(C)C)CC[C@@H]12 | 109% (inactive)
7 | CCCCNC(=O)Oc1ccc(/C(=C(/C)Cc2ccc(OC)cc2)c2ccc(OCCN3CCCCC3)cc2)cc1 | 77.4% (inactive)
8 | COc1cccc(/C=C/C(=O)c2cc3c(N)c(C(=O)Nc4cccc5ccccc45)sc3nc2C)c1 | -1.14% (active)
9 | COc1cc2c(cc1OCCCCN1CCN(C(=S)SCCC(C#N)(c3ccccc3)c3ccccc3)CC1)N=C[C@@H]1CCCN1C2=O | -95.6% (active)
10 | CN1C(=O)/C(=C/c2ccc(C(=O)Nc3ncc(Cc4cccc(Cl)c4)s3)cc2)SC1=S | 37.4% (inactive)
11 | Cc1ccc(C(=O)c2ccc(CC(=O)NN3C(=O)c4ccccc4C3=O)n2C)cc1 | 99.3% (inactive)
12 | Cn1c(=O)c2[nH]c(SCC(=O)Nc3ccc(C(=O)/C=C/c4ccccc4Cl)cc3)nc2n(C)c1=O | 95.8% (inactive)
13 | Nc1[nH]c(=S)nc2oc(-c3ccccc3)c(-c3ccccc3)c12 | 106% (inactive)
14 | O=S(=O)(Oc1ccc(Br)cc1)c1ccc(Cl)cc1 | 102% (inactive)
15 | COC(=O)N1CC(Oc2ccccn2)C2CC1c1ccccc1O2 (stereo unspecified) | 102% (inactive)
16 | COc1ccc(/C(C)=C(\c2ccc(Cl)cc2)c2ccc(OCCN3CCCCC3)cc2)cc1 | 24.5% (inactive)
17 | Cc1ccc2nc(-c3ccc(C(=O)NNC(=S)Nc4ccccc4)cc3)[nH]c2c1 | 108% (inactive)
18 | O=S(=O)(NCCCNc1nccc(-c2c(-c3cccc(F)c3)nc3occn23)n1)c1ccc(F)cc1 | 67.7% (inactive)

Row | SMILES | growth
19 | Cc1nc2sc(C(=O)Nc3cccc(Br)c3C)c(N)c2cc1C(O)c1ccccc1 (stereo unspecified) | 20.4% (inactive)
20 | CC1(C)N=C(N)N=C(N)N1c1ccc(CCCCc2ccccc2)c(Cl)c1 | 20.5% (inactive)
21 | CCCCNC(=O)c1cc([N+](=O)[O-])cc(C2CCCCC2)c1O | 68.6% (inactive)
22 | O=C(CCCCCNC(=O)c1cc(=O)c(O)co1)Nc1ccccc1 | 101% (inactive)
23 | CCOC(=O)c1c(C)nc2ccccc2c1/C=C/c1ccccc1 | 91.1% (inactive)
24 | COc1cccc(-c2cc(-c3cccc(Cl)c3)c(C#N)c(=O)[nH]2)c1 | 49.3% (inactive)
25 | CN(CCCNC(=O)CCOCCOCCOCCNC(=O)Cc1ccc2ccc3cccc4ccc1c2c34)CCCNc1cc(-c2ccc3ccccc3c2)nc2ccccc12 | -79.6% (active)
26 | Cc1ccc2nc(/C(C#N)=C(/CCCO)NC(Cc3ccccc3)C(=O)OCc3ccccc3)[nH]c(=O)c2c1 (stereo unspecified) | 110% (inactive)
27 | NS(=O)(=O)c1ccc(-c2cc(-c3nnc(SCC(=O)Nc4ccc(C(=O)/C=C/c5ccc(Cl)cc5)cc4)n3-c3ccccc3)c3ccccc3n2)cc1 | 97.7% (inactive)
28 | COC(=O)c1cc(Br)ccc1O | 114% (inactive)
29 | COc1ccc(-c2cc(-c3ccccc3)nc(N3CCN(CCNc4ccnc5cc(Cl)ccc45)CC3)n2)cc1 | -75.4% (active)
30 | CCCCNC(=O)Oc1ccc(/C(=C(/C)Cc2ccc(OC)cc2)c2ccc(OCCN3CCCCCC3)cc2)cc1 | 85.9% (inactive)
31 | O=C(N=Nc1c(O)[nH]c2ccccc12)Nc1ccc(F)cc1 | 89.4% (inactive)
32 | O=[N+]([O-])c1ccc(-c2cn3nc(-c4c[nH]c5ccccc45)sc3n2)cc1 | 99.9% (inactive)
33 | CN(C)c1ccc(/C=C(\C#N)c2cc3ccccc3[nH]2)cc1 | 13.2% (inactive)
34 | CC(=O)/C(=C/c1ccc([N+](=O)[O-])cc1)C(=O)c1ccccc1 | 65.4% (inactive)
35 | CCOC(=O)c1nn(CC(O)c2ccccc2)c(NC(=O)Nc2cccc(F)c2)c1C (stereo unspecified) | 95.9% (inactive)
36 | CO[C@H](C(=O)[C@@H](O)[C@@H](C)O)[C@@H]1Cc2cc3cc(O[C@H]4C[C@@H](O[C@H]5C[C@@H](O)[C@H](O)C(C)O5)[C@H](O)C(C)(O)O4)cc(O)c3c(O)c2C(=O)[C@H]1O[C@H]1C[C@@H](O[C@H]2C[C@@H](O[C@H]3C[C@@H](OC)[C@H](O)C(C)O3)[C@@H](O)C(C)O2)[C@H](O)C(C)O1 (stereo partly specified) | 34% (inactive)

From PubChem BioAssay (NCI)
